Compound activity deposited in PubChem BioAssay by National Center for Advancing Translational Sciences (NCATS).
Shown are actives, neighbours in structure and some others; about 19% of the full set was active somewhere.
IL1B secr inh: qHTS for Inhibitors of Inflammasome Signaling: IL-1-beta AlphaLISA Primary Screen. THP-1 LPS/ATP IL-1B secretion, AlphaLISA, 16 h; hits give low values. activity change, % at 57.5 µM. actives 4.7% (n = 360,000); in the data active = activity change below about -50%; inconclusive = mostly about -30% to -49%
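Secreted IL-1B measured by AlphaLISA bead assay after 16 h compound exposure of THP-1 cells; compounds (final up to 57.5 uM) added 1 h before LPS (250 ng/mL) and ATP (1.25 mM) stimulation; lower signal means less secretion.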
uPA surface inh: qHTS for Inhibitors of Cell Surface uPA Generation; actives 0.31% (n = 330,000); cell surface uPA generation assay, qHTS; Potency, µM (doses to about 38.3 µM), for inactives: top-dose activity change, negative = inhibition, actives largely listed as inhibitors; AID 540303, 2011; active = well fitted inhibition curve with a large enough effect; inconclusive = small, poorly fitted or top-dose-only effect; inactive = no such curve, though single readings can be large or run the other way; tested in mouse RAW 264.7 cells; note: potency is the fitted concentration of half-maximal effect; nearly all actives have a fitted effect of over 55% in size
TDP1 cell noCPT: qHTS for Inhibitors of human tyrosyl-DNA phosphodiesterase 1 (TDP1): qHTS in cells in absence of CPT | actives 15% (n = 420,000) | Potency, µM (top dose mostly 46.2 µM), for inactives: top-dose activity change, negative = growth inhibition, most hits filed as inhibitors | DT40 Tdp1-/- hTDP1 cells, no CPT, ATP luminescence, 48 h; note: potency is the fitted concentration of half-maximal effect; nearly all actives have a fitted effect of over 55% in size
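A cellular qHTS used chicken DT40 cells lacking endogenous Tdp1 but carrying stably transfected human TDP1. Compounds were applied without camptothecin, and cell growth kinetics were judged by ATP-dependent luminescence after ≥48 hr.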
HT1080-NT tox: qHTS for induction of synthetic lethality in tumor cells producing 2HG: qHTS for the HT-1080-NT fibrosarcoma cell line; HT-1080-NT fibrosarcoma viability, CellTiter-Glo ATP luminescence, 48 h; Potency, µM (top dose mostly 46.1 µM), inactives show at the top dose activity, negative = less viability, most hits filed as cytotoxic; actives 1.6% (n = 360,000); AID 686970, 2013;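 note: NT is the 2HG producing partner of a matched IDH1 knockdown line; potency is the fitted concentration of half-maximal effect; 0% = DMSO-treated cells and -100% = media-only wells without cells; nearly all actives have a fitted effect of over 55% in size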
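A 48-hour cytotoxicity screen used HT-1080-NT cells plated 2 hours before compound delivery. ATP-based CellTiter-Glo luminescence measured viability, normalized to DMSO and no-cell controls.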
DT40 TDP1 CPT: qHTS for Inhibitors of human tyrosyl-DNA phosphodiesterase 1 (TDP1): qHTS in cells in presence of CPT; chicken DT40 Tdp1-/-;hTDP1 cells + 20 nM CPT, ATP luminescence, 48 h; Potency, µM (series often up to 46.2 µM), for the others: at the highest dose activity change, negative = growth inhibition, most hits filed as inhibitors; actives 12% (n = 420,000); AID 686979, 2013; note: potency is the fitted concentration of half-maximal effect; nearly all actives have a fitted effect of over 55% in size
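Chicken DT40 Tdp1-/- cells stably complemented with human TDP1 were seeded at 400 cells/well in medium containing 20 nM camptothecin, exposed to pin-transferred compounds, and grown at 37 °C for at least 48 hr. Viability was read as ATP luminescence.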
HT1080 IDH1KD tx: qHTS for induction of synthetic lethality in tumor cells producing 2HG: qHTS for the HT-1080-IDH1KD cell line; HT-1080 IDH1 knockdown viability, ATP luminescence, 48 h; Potency, µM (highest dose often 46.1 µM), inactives show top-dose activity, negative = toxicity, usual class: cytotoxic; actives 2% (n = 360,000); AID 686971, 2013;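 note: potency is the fitted concentration of half-maximal effect; 0% = DMSO wells and -100% = cell-free medium wells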
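After a 2 h attachment period, IDH1KD HT-1080 cells took pin-transferred compound for 48 h at 37 °C; ATP-based luminescence after 10 min room-temperature reagent incubation reported viability.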
Starred values were filed as active, the others as inactive; ? = inconclusive; . = no result given. Unless noted, calls come from the whole dose curve; as a rule, active = well fitted curve in the direction sought with a large enough effect; inconclusive = small, poorly fitted or top-dose-only effect, or another doubt; inactive = no such curve, though single readings can be large; an effect the other way counts as inactive or inconclusive. Unless noted, % is set by controls: 0 for no effect and ±100 for the full control effect.

SMILES	IL1B secr inh	uPA surface inh	TDP1 cell noCPT	HT1080-NT tox	DT40 TDP1 CPT	HT1080 IDH1KD tx
COc1cc(OC)nc(C(NC(=O)C2CCN(Cc3ccc(Oc4ccccc4)cc3)CC2)c2ccc(F)cc2)n1 (stereo not drawn)	-18	.	?	28%	26µM*	29%
COc1ccc(CN2CCNC(=O)C2CC(=O)NCCc2c[nH]c3ccccc23)c(OC)c1 (stereo not drawn)	28	.	-17%	-8%	9%	-8%
CC(C)c1ccc(C(=O)N2CCCC(c3cc(C(=O)Nc4ccc5c(c4)OCO5)no3)C2)cc1 (stereo not drawn)	-5	.	21µM*	-19%	?	-11%
CC(=O)N/C(=C\c1ccccc1)C(=O)OC(C)C(=O)NCc1ccccc1 (stereo not drawn)	4	-1%	-19%	0%	-11%	2%
Cc1ccc(NC(=O)CN2CCN(C)CC2)cc1S(=O)(=O)N1CCOCC1	7	1%	-3%	2%	14%	12%
COc1ccc(CCN2C(=O)C3C4C=CC(C5CC45)C3C2=O)cc1OC (stereo not drawn)	18	-3%	-28%	4%	-19%	4%
COc1ccc2[nH]cc(CCNc3ncncc3-c3ccccc3C(F)(F)F)c2c1	.	.	?	.	16µM*	.
Cc1ccc(Cn2c(SCC(=O)C(C)(C)C)nc3ccsc3c2=O)cc1	.	.	15µM*	.	21µM*	.
COC(=O)[C@@]12C[C@@H](CC(=O)NCc3ccccc3)C(=O)N(Cc3cccc4ccccc34)C1=CCC(C)(C)C2	-83*	.	18µM*	?	?	?
Cc1cc2c(cc1C)-c1nnnn1C(N1CCCC1)C(=O)N2 (stereo not drawn)	19	.	?	15%	?	24%
N#Cc1c(-c2cccs2)nc(SCC(=O)c2cccs2)[nH]c1=O	-11	0%	-11%	-4%	9%	1%
COc1ccc(CCNC(=O)/C(C#N)=C/c2cccc(OCc3ccccc3)c2)cc1OC	?	-2%	18µM*	?	?	-20%
O=C(c1ccoc1)N1CCC2(CC1)Oc1ccc(Cl)cc1C(=O)C21CC(c2ccccc2)=NO1 (stereo not drawn)	-13	10%	?	-4%	?	-1%
O=C(N[C@@H]1CC[C@@H](CCNC(=O)C2CCOCC2)O[C@@H]1CO)c1ccncc1	21	.	16%	12%	-1%	15%
CCCNC(=O)C[C@H]1CC[C@@H]2[C@H](COC[C@@H](O)CN2C(=O)c2ccccn2)O1	27	.	16%	16%	1%	16%
CN(C)c1ccc(C(CNS(=O)(=O)c2ccc(F)cc2)c2c[nH]c3ccccc23)cc1 (stereo not drawn)	-64*	6%	15µM*	-21%	?	-30%
Cc1cc(O)c(NC(=O)c2cc([N+](=O)[O-])ccc2Cl)cc1C	-84*	-15%	-27%	?	?	?
Cc1ccc2c(c1)cc1c(=O)n(Cc3ccccc3Cl)nc(C)n12	.	.	-1%	.	1%	.
Cc1ccc(CN(C(=O)Cn2nnc3ccccc32)C(C(=O)NCc2ccco2)c2cccs2)cc1 (stereo not drawn)	-13	-4%	23µM*	-9%	?	-6%
COc1ccc(CCNC(=O)CSc2nc(-c3ccc(F)cc3)cc(C(F)(F)F)n2)cc1OC	.	.	?	.	18µM*	.
